Common to all, as to test: DAPPL (digital affinity profiling via proximity ligation, sequencing); 10 mM Tris-HCl pH 7.5, 50 mM NaCl, 1 mM DTT, 4% glycerol, room temperature, 30 min; GST-TFs on glutathione beads, 16-mer random dsDNA library, 0.1% formaldehyde crosslink after washing; high values mean tight binding
Assay [1] deals with T1, FEV (Homo sapiens, UniProt Q99581 1-238).
T1 sequence: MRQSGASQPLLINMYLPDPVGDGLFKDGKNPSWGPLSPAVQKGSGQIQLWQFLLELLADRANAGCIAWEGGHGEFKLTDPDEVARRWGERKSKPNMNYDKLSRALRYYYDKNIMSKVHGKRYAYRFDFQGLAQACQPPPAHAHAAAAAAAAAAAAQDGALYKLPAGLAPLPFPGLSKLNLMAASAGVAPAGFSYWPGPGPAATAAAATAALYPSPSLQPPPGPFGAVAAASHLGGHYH
As to conditions: protein: recombinant; tags: N-terminal GST; dsDNA, one strand shown. In short, it runs like this:
(§1)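 Each value of binding signal is a hexamer's read frequency for a factor divided by the same hexamer's frequency in the tag-only sample. Barcoded, bead-captured GST fusions of human transcription factors made in yeast were pooled with that sample and incubated with 200 nmole of a random double-stranded 16-mer DNA library in Tris/NaCl/DTT/glycerol buffer at room temperature for 30 min. Washing, 0.1% formaldehyde crosslinking, proximity ligation, PCR and Illumina NextSeq500 sequencing followed.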

Assay [2] addresses ETV5 (Homo sapiens, UniProt P41161 1-510). The settings on record: protein: recombinant; tags: N-terminal GST; dsDNA, one strand shown. In short, it runs like this: as §1
The target of assay [3] is HSF1 (Homo sapiens, UniProt Q00613 1-529). The settings on record: protein: recombinant; tags: N-terminal GST; chain copies: 3; dsDNA, one strand shown. In short, it runs like this:
as §1

In assay [4] the target is T2, SPIC (Homo sapiens, UniProt Q8N5J4 1-248).
T2 sequence: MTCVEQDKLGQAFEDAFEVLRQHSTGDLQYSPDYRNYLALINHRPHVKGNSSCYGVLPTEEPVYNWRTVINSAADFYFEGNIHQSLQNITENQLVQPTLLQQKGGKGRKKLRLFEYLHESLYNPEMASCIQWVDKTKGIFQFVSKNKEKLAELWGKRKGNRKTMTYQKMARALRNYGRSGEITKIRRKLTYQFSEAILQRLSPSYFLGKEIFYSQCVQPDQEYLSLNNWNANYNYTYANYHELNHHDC
As to conditions: protein: recombinant; tags: N-terminal GST; dsDNA, one strand shown. In short, it runs like this:
as §1

The target of assay [5] is ELF4 (Homo sapiens, UniProt Q99607 1-663). As to conditions: protein: recombinant; tags: N-terminal GST; dsDNA, one strand shown. In short, it runs like this:
as §1

The target in assay [6] is T3, ELK4 (Homo sapiens, UniProt P28324-2 1-405).
T3 sequence: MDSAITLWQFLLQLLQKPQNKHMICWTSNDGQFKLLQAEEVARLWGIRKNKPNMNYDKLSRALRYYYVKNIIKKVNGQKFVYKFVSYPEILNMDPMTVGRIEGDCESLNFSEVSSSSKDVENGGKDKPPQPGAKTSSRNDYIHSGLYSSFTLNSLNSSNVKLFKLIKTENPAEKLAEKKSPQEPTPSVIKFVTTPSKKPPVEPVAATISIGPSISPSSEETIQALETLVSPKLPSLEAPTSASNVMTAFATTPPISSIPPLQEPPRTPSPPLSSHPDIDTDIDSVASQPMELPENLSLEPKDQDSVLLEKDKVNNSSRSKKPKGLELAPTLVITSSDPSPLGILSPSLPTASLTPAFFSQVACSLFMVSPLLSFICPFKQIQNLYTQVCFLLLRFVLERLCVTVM
As to conditions: protein: recombinant; tags: N-terminal GST; dsDNA, one strand shown. In outline: as §1

Assay [7] addresses T4, ETV2 (Homo sapiens, UniProt O00321 1-342).
T4 sequence: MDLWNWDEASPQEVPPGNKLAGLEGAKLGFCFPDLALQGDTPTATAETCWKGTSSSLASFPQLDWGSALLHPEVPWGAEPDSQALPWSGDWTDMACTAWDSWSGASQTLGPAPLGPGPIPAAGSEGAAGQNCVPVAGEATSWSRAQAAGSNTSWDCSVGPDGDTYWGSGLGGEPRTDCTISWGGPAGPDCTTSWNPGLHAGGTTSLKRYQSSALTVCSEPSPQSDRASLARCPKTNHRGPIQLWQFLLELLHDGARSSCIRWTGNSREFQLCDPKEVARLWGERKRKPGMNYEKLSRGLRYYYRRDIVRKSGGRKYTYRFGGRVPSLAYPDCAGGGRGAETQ
As to conditions: protein: recombinant; tags: N-terminal GST; dsDNA, one strand shown. In outline:
as §1

Assay [8] concerns the target T5, ELF3 (Homo sapiens, UniProt P78545 1-371).
T5 sequence: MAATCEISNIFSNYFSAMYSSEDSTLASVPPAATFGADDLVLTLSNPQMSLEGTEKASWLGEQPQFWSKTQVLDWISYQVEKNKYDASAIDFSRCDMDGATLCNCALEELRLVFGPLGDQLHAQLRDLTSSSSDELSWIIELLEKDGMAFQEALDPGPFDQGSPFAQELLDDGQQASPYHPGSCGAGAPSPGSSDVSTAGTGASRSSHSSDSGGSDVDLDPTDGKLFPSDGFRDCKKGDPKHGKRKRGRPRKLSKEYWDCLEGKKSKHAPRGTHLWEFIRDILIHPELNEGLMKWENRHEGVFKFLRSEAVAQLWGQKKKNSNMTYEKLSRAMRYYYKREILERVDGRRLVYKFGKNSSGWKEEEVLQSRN
The settings on record: protein: recombinant; tags: N-terminal GST; dsDNA, one strand shown. In short, it runs like this: as §1

For assay [9], the target named is CRX (Homo sapiens, UniProt O43186 1-299). As to conditions: protein: recombinant; tags: N-terminal GST; dsDNA, one strand shown. In short, it runs like this:
as §1

Assay [10] concerns the target ETV1 (Homo sapiens, UniProt P50549 1-477). The settings on record: protein: recombinant; tags: N-terminal GST; dsDNA, one strand shown. In outline: as §1
Assay [11] has as its target T6, ERF (Homo sapiens, UniProt P50548 1-548).
T6 sequence: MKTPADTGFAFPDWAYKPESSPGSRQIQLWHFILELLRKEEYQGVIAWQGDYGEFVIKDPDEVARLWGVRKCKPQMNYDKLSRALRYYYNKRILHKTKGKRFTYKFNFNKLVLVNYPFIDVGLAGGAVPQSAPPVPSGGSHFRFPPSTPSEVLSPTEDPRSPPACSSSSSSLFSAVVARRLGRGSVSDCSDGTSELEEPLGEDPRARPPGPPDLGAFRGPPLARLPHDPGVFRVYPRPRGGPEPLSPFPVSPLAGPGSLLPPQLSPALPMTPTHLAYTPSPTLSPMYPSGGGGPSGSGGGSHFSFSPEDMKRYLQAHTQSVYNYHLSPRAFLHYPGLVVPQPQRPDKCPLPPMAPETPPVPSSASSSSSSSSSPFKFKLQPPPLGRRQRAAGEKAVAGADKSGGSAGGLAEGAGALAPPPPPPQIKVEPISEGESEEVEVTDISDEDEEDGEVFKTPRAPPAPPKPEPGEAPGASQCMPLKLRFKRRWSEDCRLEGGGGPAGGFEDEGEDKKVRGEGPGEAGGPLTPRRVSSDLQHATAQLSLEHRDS
As to conditions: protein: recombinant; tags: N-terminal GST; dsDNA, one strand shown. In short, it runs like this:
as §1

Assay [12] concerns the target T7, ETV3L (Homo sapiens, UniProt Q6ZN32 1-361).
T7 sequence: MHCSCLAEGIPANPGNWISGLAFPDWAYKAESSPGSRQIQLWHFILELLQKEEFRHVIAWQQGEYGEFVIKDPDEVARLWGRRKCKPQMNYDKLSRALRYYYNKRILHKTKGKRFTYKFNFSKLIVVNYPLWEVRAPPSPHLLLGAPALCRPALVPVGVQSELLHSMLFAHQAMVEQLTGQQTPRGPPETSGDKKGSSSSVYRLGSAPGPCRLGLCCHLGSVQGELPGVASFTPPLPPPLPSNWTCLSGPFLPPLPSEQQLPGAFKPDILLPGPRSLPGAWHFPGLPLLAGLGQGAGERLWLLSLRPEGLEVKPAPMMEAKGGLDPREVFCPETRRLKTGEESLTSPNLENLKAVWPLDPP
The settings on record: protein: recombinant; tags: N-terminal GST; dsDNA, one strand shown. In outline: as §1

Assay [13] concerns the target T8, ETS2 (Homo sapiens, UniProt P15036 1-469).
T8 sequence: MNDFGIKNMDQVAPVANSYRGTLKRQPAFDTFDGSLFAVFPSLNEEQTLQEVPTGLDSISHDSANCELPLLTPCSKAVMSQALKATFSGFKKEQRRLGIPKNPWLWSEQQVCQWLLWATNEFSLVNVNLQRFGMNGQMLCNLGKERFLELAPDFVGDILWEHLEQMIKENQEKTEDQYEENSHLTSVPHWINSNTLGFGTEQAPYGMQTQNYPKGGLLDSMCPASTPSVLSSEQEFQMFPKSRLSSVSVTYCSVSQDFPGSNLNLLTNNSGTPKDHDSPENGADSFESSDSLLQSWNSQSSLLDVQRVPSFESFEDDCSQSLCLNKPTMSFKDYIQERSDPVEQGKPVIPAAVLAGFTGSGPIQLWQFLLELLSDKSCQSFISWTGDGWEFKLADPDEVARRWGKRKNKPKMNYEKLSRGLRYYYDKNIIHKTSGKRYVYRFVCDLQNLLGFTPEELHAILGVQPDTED
As to conditions: protein: recombinant; tags: N-terminal GST; dsDNA, one strand shown. In short, it runs like this: as §1

Assay [14] deals with T9, SPDEF (Homo sapiens, UniProt O95238 1-335).
T9 sequence: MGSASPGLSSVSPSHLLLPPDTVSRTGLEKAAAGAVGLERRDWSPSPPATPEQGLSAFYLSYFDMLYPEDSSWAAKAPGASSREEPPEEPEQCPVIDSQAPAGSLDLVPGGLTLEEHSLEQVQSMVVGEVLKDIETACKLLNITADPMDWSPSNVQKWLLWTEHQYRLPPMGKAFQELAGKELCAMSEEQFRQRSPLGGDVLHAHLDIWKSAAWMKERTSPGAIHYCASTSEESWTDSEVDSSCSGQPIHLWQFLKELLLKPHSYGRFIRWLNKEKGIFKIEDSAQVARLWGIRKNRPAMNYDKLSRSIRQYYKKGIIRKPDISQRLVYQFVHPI
The settings on record: protein: recombinant; tags: N-terminal GST; dsDNA, one strand shown. In short, it runs like this: as §1

Assay [15] has as its target T10, ETV7 (Homo sapiens, UniProt Q9Y603 1-341).
T10 sequence: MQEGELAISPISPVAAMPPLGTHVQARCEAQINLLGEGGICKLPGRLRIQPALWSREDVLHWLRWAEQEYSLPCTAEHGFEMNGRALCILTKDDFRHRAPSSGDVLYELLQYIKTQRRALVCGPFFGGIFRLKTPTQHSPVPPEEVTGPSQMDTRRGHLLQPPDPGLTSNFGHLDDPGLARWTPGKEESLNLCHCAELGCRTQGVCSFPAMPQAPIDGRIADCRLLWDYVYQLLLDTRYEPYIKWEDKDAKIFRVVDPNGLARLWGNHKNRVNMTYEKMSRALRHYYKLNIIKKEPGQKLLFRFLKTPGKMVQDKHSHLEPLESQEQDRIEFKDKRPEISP
As to conditions: protein: recombinant; tags: N-terminal GST; dsDNA, one strand shown. In short, it runs like this:
as §1

The target in assay [16] is T11, ELF5 (Homo sapiens, UniProt Q9UKW6-2 1-255).
T11 sequence: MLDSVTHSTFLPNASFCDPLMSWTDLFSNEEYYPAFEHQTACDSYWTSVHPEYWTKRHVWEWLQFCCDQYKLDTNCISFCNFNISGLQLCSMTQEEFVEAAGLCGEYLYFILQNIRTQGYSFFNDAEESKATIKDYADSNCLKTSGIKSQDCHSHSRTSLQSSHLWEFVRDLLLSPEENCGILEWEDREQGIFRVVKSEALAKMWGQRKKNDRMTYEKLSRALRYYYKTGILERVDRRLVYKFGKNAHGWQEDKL
As to conditions: protein: recombinant; tags: N-terminal GST; dsDNA, one strand shown. In short, it runs like this: as §1

Assay [17] has as its target T12, ETV3 (Homo sapiens, UniProt P41162-2 1-143).
T12 sequence: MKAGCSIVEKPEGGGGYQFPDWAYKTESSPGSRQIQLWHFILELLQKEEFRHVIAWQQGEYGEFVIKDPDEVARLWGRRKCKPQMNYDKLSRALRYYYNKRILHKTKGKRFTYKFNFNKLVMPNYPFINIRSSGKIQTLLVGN
As to conditions: protein: recombinant; tags: N-terminal GST; dsDNA, one strand shown. In outline: as §1

For assay [18], the target named is ETV6 (Homo sapiens, UniProt P41212 1-452). The settings on record: protein: recombinant; tags: N-terminal GST; dsDNA, one strand shown. In short, it runs like this:
as §1

CRX, sequence (O43186 whole entry): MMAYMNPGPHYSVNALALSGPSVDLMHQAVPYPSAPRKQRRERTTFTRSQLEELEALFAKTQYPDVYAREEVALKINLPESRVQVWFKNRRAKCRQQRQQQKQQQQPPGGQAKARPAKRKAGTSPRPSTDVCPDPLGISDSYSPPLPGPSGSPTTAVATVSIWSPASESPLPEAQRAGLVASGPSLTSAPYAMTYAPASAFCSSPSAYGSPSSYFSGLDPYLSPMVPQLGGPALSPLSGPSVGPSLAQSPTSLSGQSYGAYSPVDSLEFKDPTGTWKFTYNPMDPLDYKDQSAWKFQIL
ELF4, sequence (Q99607 whole entry): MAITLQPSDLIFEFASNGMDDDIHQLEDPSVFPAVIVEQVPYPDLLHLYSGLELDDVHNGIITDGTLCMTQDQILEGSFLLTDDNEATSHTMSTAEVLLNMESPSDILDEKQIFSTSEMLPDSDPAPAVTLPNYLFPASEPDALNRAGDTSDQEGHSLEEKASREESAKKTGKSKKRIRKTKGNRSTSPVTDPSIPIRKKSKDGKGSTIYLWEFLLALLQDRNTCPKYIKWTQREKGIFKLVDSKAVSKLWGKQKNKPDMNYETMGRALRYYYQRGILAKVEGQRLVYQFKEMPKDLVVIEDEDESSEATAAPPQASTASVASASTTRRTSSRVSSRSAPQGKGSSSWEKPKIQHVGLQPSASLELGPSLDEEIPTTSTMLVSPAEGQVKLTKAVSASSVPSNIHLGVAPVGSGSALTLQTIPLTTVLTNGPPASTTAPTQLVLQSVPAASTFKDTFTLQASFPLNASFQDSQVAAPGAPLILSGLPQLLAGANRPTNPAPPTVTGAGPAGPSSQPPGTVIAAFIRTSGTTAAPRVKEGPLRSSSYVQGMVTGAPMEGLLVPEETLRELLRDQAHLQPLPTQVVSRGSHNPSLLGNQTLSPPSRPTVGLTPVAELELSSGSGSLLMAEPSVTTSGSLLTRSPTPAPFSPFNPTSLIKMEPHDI
ETV6, sequence (P41212 whole entry): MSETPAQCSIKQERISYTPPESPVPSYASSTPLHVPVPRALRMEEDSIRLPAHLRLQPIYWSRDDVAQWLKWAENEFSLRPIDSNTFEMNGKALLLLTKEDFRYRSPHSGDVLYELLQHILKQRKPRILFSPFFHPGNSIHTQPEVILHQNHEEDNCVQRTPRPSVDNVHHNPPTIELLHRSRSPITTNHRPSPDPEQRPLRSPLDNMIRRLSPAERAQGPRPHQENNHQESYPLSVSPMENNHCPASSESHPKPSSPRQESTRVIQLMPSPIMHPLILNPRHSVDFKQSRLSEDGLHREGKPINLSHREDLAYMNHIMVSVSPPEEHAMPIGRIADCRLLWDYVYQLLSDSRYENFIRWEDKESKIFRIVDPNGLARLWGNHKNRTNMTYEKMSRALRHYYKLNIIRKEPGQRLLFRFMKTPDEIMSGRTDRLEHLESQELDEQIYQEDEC
ETV5, sequence (P41161 whole entry): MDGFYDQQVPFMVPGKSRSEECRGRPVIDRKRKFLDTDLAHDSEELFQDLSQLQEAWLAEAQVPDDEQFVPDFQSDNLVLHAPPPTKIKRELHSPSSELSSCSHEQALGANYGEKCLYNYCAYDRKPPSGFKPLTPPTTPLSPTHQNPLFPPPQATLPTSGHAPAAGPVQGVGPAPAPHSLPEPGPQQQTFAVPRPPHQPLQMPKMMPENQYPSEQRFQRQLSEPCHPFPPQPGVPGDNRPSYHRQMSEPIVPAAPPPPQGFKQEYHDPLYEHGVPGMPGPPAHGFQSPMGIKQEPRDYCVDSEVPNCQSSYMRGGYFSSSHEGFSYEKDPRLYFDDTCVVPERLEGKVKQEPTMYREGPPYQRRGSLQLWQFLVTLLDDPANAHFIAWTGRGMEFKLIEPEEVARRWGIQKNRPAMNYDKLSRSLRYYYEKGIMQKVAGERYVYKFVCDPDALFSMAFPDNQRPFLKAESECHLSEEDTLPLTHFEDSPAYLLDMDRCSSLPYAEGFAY
HSF1, sequence (Q00613 whole entry): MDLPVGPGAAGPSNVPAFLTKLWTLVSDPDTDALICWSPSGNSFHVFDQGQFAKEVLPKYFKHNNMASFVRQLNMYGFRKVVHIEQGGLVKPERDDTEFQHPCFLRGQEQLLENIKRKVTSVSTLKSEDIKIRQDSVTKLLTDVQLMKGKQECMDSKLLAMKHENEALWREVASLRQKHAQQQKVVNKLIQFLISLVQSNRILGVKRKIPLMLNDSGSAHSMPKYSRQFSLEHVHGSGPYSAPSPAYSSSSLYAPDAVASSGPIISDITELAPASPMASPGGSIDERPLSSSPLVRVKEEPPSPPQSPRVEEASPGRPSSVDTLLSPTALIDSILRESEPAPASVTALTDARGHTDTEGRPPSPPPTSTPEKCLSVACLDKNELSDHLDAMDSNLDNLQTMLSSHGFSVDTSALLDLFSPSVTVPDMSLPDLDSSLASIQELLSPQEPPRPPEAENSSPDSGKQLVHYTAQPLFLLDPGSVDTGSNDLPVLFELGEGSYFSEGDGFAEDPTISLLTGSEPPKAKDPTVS
ETV1, sequence (P50549 whole entry): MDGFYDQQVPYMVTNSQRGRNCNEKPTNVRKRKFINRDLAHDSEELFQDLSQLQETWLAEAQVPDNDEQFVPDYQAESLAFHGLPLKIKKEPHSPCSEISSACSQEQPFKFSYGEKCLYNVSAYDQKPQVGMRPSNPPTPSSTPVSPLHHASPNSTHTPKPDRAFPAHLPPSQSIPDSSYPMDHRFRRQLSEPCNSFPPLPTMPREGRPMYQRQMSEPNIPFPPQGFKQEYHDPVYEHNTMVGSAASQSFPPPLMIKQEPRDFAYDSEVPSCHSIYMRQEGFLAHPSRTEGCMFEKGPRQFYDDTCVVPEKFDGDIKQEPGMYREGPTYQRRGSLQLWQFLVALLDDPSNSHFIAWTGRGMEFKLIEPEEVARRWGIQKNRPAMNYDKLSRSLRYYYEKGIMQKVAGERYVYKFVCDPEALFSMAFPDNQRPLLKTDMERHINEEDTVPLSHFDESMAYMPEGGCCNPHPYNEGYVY

For TCACGA, the binding signal in assay [1] is 1.05 fold enrichment (6-mer frequency, TF over GST control); in [2], 1.09 fold enrichment (6-mer frequency, TF over GST control); in assay [3], 1.37 fold enrichment (6-mer frequency, TF over GST control); in [4] it was 1.1 fold enrichment (6-mer frequency, TF over GST control); in [5], 1.27 fold enrichment (6-mer frequency, TF over GST control); in assay [6], 1.19 fold enrichment (6-mer frequency, TF over GST control). For the same sequence, the binding signal in [7] is 1.12 fold enrichment (6-mer frequency, TF over GST control); in assay [8] it was 1.17 fold enrichment (6-mer frequency, TF over GST control); in [9], 1.1 fold enrichment (6-mer frequency, TF over GST control); in assay [10], 1.13 fold enrichment (6-mer frequency, TF over GST control); in assay [11], 1.14 fold enrichment (6-mer frequency, TF over GST control); in [12], 1.04 fold enrichment (6-mer frequency, TF over GST control). The binding signal in assay [13] was 1.13 fold enrichment (6-mer frequency, TF over GST control); in [14], 1.17 fold enrichment (6-mer frequency, TF over GST control); in assay [15], 1.16 fold enrichment (6-mer frequency, TF over GST control); in assay [16], 1.03 fold enrichment (6-mer frequency, TF over GST control); in assay [17], 1.14 fold enrichment (6-mer frequency, TF over GST control); in assay [18], 1.16 fold enrichment (6-mer frequency, TF over GST control).

(Values after PMC7862700, “An all-to-all approach to the identification of sequence-specific readers for epigenetic DNA modifications on cytosine”.)
